{
  "source": "paper PMC4336329",
  "about": "(PLoS ONE, 2015)",
  "note": "Screen size: about 310,000 compounds; about 14,000 (4.5%) showed an effect of 50% or more. Effects have a minus sign here. This is one part of a sample in which strong results are shown more often than they occur.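 Further: peak tail current of the secondary pulse compared with the same well before compound.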",
  "data": [
    {"target": "human ether-à-go-go-related gene (hERG) potassium channel (human, UniProt Q12809)", "sequence (Q12809 whole entry, looked up)": "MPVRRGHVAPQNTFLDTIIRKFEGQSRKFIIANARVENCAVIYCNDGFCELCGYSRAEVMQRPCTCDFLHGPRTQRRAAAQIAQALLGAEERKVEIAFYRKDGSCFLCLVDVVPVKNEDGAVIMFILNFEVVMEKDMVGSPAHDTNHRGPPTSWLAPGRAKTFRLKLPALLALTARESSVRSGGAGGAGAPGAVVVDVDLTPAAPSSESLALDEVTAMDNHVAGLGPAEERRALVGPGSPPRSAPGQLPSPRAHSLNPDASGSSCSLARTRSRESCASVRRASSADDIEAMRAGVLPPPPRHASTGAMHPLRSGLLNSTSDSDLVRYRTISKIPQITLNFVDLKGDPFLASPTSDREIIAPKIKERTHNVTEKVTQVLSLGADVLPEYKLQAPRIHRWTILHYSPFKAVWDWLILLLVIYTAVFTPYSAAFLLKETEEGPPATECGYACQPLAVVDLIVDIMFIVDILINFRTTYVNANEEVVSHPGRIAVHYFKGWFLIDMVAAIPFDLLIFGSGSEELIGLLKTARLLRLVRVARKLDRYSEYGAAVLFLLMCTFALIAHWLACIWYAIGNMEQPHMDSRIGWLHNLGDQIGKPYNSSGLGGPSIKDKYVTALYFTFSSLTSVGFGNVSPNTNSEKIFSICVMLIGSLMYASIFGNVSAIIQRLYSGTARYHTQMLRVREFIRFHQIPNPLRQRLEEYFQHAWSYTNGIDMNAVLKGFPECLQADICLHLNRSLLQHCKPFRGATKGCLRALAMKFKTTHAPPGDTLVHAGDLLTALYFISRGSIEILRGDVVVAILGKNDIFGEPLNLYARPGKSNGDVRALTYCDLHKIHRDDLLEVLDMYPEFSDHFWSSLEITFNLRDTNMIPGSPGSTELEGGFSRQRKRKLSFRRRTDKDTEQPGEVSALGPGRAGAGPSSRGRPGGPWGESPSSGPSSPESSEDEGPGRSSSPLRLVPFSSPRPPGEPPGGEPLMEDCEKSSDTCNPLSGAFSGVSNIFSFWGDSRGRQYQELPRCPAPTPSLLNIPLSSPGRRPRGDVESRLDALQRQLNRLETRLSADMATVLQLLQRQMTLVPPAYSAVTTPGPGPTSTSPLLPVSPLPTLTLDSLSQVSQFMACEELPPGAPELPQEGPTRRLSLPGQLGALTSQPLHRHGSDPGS", "assay": "primary screen, population patch clamp on CHO cells stably expressing hERG; higher = less effect of the substance", "units": {"hERG current change (%, negative = inhibition) at 10uM": "%"}, "values": [
      {"molecule": "CCCCCC(=O)Nc1ccccc1N1CCN(c2ccccc2)CC1", "hERG current change (%, negative = inhibition) at 10uM": -0.752},
      {"molecule": "Cc1ccc(S(=O)(=O)Nc2cccc(C(=O)NCC(c3ccco3)N3CCCC3)c2)cc1F", "note": "(stereo not drawn)", "hERG current change (%, negative = inhibition) at 10uM": -38.5},
      {"molecule": "Cc1[nH]c2ccccc2c1CN1CCC(Cc2ccccc2)CC1.O=C(O)C(=O)O", "hERG current change (%, negative = inhibition) at 10uM": -67.4},
      {"molecule": "O=C(Oc1c(Br)cc([N+](=O)[O-])cc1Br)c1cccnc1", "hERG current change (%, negative = inhibition) at 10uM": 16.7},
      {"molecule": "O=C(COC(=O)/C=C/c1ccc(Br)o1)NC1CCCCC1", "hERG current change (%, negative = inhibition) at 10uM": 11},
      {"molecule": "CCC(CC)C1C(C#N)=C(N)Oc2cc(C)oc(=O)c21", "note": "(stereo not drawn)", "hERG current change (%, negative = inhibition) at 10uM": -12.7},
      {"molecule": "C(=C\\c1ccco1)/c1nc2ccccc2[nH]1", "hERG current change (%, negative = inhibition) at 10uM": 8.91},
      {"molecule": "CCCCC1=C([O-])C2N=CC=CC2=[N+](c2ccccn2)C1=O", "note": "(stereo not drawn)", "hERG current change (%, negative = inhibition) at 10uM": 0.715},
      {"molecule": "O=C(/C=C/c1cccc(F)c1)Nc1cc(S(=O)(=O)N2CCOCC2)ccc1N1CCCC1", "hERG current change (%, negative = inhibition) at 10uM": -57.7},
      {"molecule": "CN1C2CCC1CC(OC(=O)c1ccc(Cl)cc1)(C(=O)O)C2.Cl", "note": "(stereo not drawn)", "hERG current change (%, negative = inhibition) at 10uM": 1.82},
      {"molecule": "CCCn1c(C)c(C(=O)OCC)c(O)c(-c2ccccc2)c1=O", "hERG current change (%, negative = inhibition) at 10uM": 19.5},
      {"molecule": "CCOc1ccc(CN2CCCC(CO)(Cc3ccc(F)cc3)C2)cc1", "note": "(stereo not drawn)", "hERG current change (%, negative = inhibition) at 10uM": -62},
      {"molecule": "NC(=O)c1cc([N+](=O)[O-])ccc1N1CCN(Cc2ccccc2)CC1", "hERG current change (%, negative = inhibition) at 10uM": -41.8},
      {"molecule": "O=C(Nc1ccc(Br)cc1)NC1CCCCCCC1", "hERG current change (%, negative = inhibition) at 10uM": 2.29},
      {"molecule": "Cc1ccc(S(=O)(=O)C(C#N)c2nc3ccccc3nc2OC(C)C)cc1", "note": "(stereo not drawn)", "hERG current change (%, negative = inhibition) at 10uM": -5.65},
      {"molecule": "CCCn1ncc(CN2CCC(n3nccc3NC(=O)c3ccccc3OC)CC2)c1C", "hERG current change (%, negative = inhibition) at 10uM": -79.2},
      {"molecule": "COc1ccc(S(=O)(=O)N(CCCN2CCOCC2)Cc2ccc(OC)c(OC)c2)cc1", "hERG current change (%, negative = inhibition) at 10uM": -39.9},
      {"molecule": "CCC1CN(C(=O)NCc2ccc(F)cc2)c2cc(Cl)ccc2O1", "note": "(stereo not drawn)", "hERG current change (%, negative = inhibition) at 10uM": 12.5},
      {"molecule": "CC1(C)OC(=O)C(=NNc2ccccc2[N+](=O)[O-])C(=O)O1", "hERG current change (%, negative = inhibition) at 10uM": 24.3},
      {"molecule": "CC(Sc1nc(N)cc(=O)[nH]1)C(=O)NC1CCCCC1", "note": "(stereo not drawn)", "hERG current change (%, negative = inhibition) at 10uM": -4},
      {"molecule": "COc1ccccc1CNC(=O)C(NC(=O)C1CCCCC1)C(C)C", "note": "(stereo not drawn)", "hERG current change (%, negative = inhibition) at 10uM": 1.84},
      {"molecule": "O=C(COc1ccccc1)Nc1ccc(N2CCN(C(=O)c3ccco3)CC2)cc1", "hERG current change (%, negative = inhibition) at 10uM": -53},
      {"molecule": "COc1ccc(F)cc1C(=O)C1CCCN(Cc2cccn2-c2cccnc2)C1", "note": "(stereo not drawn)", "hERG current change (%, negative = inhibition) at 10uM": -47},
      {"molecule": "COc1cc(CN2CCCCCC2)c([N+](=O)[O-])cc1OC", "hERG current change (%, negative = inhibition) at 10uM": 3.94},
      {"molecule": "Cc1cc(=O)oc2cc(OCCCN3C(=O)c4ccccc4C3=O)ccc12", "hERG current change (%, negative = inhibition) at 10uM": 10.4},
      {"molecule": "CCOC(=O)c1nnn(CC(=O)Nc2cccc(Cl)c2C)c1C(=O)OCC", "hERG current change (%, negative = inhibition) at 10uM": 4.51},
      {"molecule": "Cc1cc(Cl)c(OCCCNCc2ccccc2)c(Br)c1.O=C(O)C(=O)O", "hERG current change (%, negative = inhibition) at 10uM": -51.8},
      {"molecule": "CCOC(=O)C(C)Sc1nnc(Cc2cc(=O)[nH]c(=O)[nH]2)n1-c1ccc(Cl)cc1", "note": "(stereo not drawn)", "hERG current change (%, negative = inhibition) at 10uM": 2.15},
      {"molecule": "CN=C(NC1CCCCC1)c1ccc([N+](=O)[O-])cc1", "hERG current change (%, negative = inhibition) at 10uM": 1.68},
      {"molecule": "COc1ccc(CNC(=S)Nc2ccccc2)cc1", "hERG current change (%, negative = inhibition) at 10uM": 7.34},
      {"molecule": "CC1(C)C(c2ccccc2)=NC(c2cccnc2)=[N+]1[O-]", "hERG current change (%, negative = inhibition) at 10uM": 14.8},
      {"molecule": "Cc1nc2sccn2c(=O)c1CCN1CCC(=C(c2ccc(F)cc2)c2ccc(F)cc2)CC1", "hERG current change (%, negative = inhibition) at 10uM": -78.6},
      {"molecule": "CC1=C(C(=O)Nc2ccccc2)C(c2ccc(C)o2)n2c(s/c(=C/c3ccccc3)c2=O)=N1", "note": "(stereo not drawn)", "hERG current change (%, negative = inhibition) at 10uM": 18.1},
      {"molecule": "CCOc1ccc2nc(N3CCCC(C(=O)NCCCN4CCCCC4)C3)sc2c1", "note": "(stereo not drawn)", "hERG current change (%, negative = inhibition) at 10uM": -64.8},
      {"molecule": "Cl.O=C(CCCN1CCC(c2ccccc2)C1)c1ccc2c(c1)OCCO2", "note": "(stereo not drawn)", "hERG current change (%, negative = inhibition) at 10uM": -70.3},
      {"molecule": "Cc1cc(Br)c(S(=O)(=O)NCCN2CCOCC2)cc1C", "hERG current change (%, negative = inhibition) at 10uM": 7.8},
      {"molecule": "NC(=O)Cn1cc(C(=O)COc2ccccc2)c2ccccc21", "hERG current change (%, negative = inhibition) at 10uM": -3.45},
      {"molecule": "CC(C)Cn1c(N)c(C(=O)COC(=O)c2c(O)c(Cl)cc(Cl)c2Cl)c(=O)n(C)c1=O", "hERG current change (%, negative = inhibition) at 10uM": -79.8},
      {"molecule": "CCN(CC)C(=O)CN1CCC(c2nc3cc(C)c(C)cc3[nH]2)CC1", "hERG current change (%, negative = inhibition) at 10uM": -15.7},
      {"molecule": "CC(C)Oc1cccc(C(=O)NC(=S)Nc2ccc3c4c(cccc24)CC3)c1", "hERG current change (%, negative = inhibition) at 10uM": 14.9},
      {"molecule": "O=C(c1ccco1)c1cn(CC(=O)N2CCCCC2)c2ccccc12", "hERG current change (%, negative = inhibition) at 10uM": -6.34},
      {"molecule": "O=C(CSCc1ccco1)Nc1cc(C(F)(F)F)ccc1N1CCOCC1", "hERG current change (%, negative = inhibition) at 10uM": -49},
      {"molecule": "COc1ccc(Nc2nc(N)c(C(=O)c3ccc(OC)cc3)s2)cc1", "hERG current change (%, negative = inhibition) at 10uM": -52.7},
      {"molecule": "CC(C)Oc1ccc(CNC(=O)C2CCCN(S(=O)(=O)N3CCOCC3)C2)cc1", "note": "(stereo not drawn)", "hERG current change (%, negative = inhibition) at 10uM": -20.8},
      {"molecule": "CCc1c(C)nc2ncnn2c1N1CCCC(C(=O)NCCc2ccc(OC)cc2)C1", "note": "(stereo not drawn)", "hERG current change (%, negative = inhibition) at 10uM": -19.6},
      {"molecule": "COc1cccc(CN2CCN(S(=O)(=O)c3ccccc3)CC2)c1OC", "hERG current change (%, negative = inhibition) at 10uM": -4.11},
      {"molecule": "S=C(NCc1ccc(Cl)cc1)NC1CCN(Cc2ccccc2)CC1", "hERG current change (%, negative = inhibition) at 10uM": -41.8},
      {"molecule": "CC(C)CC(COCc1ccc([N+](=O)[O-])cc1)N1CCN(C(=O)c2ccc(C(F)(F)F)cc2)CCC1=O", "note": "(stereo not drawn)", "hERG current change (%, negative = inhibition) at 10uM": -67.1}
    ]}
  ]
}
